# The whole screen tested about 48,000 compounds, of which about 13,000 (27%) showed an effect of 50% or more. Some of the results follow.
# Test system: Wolbachia pipientis
# Experiment: Anti-Wolbachia Cell-Based Screen
# Assay type: functional
# Design: scale not given: in the data most compounds retested in dose-response had high values
# Conditions: 5 µM
row,Structure (SMILES),Percent Effect
1,CNC(=O)c1ccc(C2CN(C(=O)c3scnc3C)CCO2)nc1 (stereo not given),111.8%
2,CS(=O)(=O)N1CCC(NC(=O)COc2ccccc2Cl)CC1,111.5%
3,c1ccc(-c2cnc(CN3CCCC3Cn3cncn3)o2)cc1 (stereo not given),-9.309%
4,Cc1nn(C)c(C)c1OCC(=O)NCC(O)c1ccsc1 (stereo not given),4.904%
5,Cn1ccc(C(=O)N2CCC(c3cc(CCO)n(C)n3)C2)n1 (stereo not given),79.61%
6,O=C(NCC1CCCOC1)c1ccc(-c2cccs2)[nH]c1=O (stereo not given),1.044%
7,Cn1c(CN2CCCC2c2noc(C3CC3)n2)cc(=O)n(C)c1=O (stereo not given),-13.43%
8,Cn1ncc2c(N3CCCC(C)(O)C3)nc(C(C)(C)C)nc21 (stereo not given),-0.5703%
9,OC1(Cn2ccc3ncccc32)CCN(Cc2cc(F)cc(F)c2)CC1,107.3%
10,CN(C)C(=O)CN1CCCC1c1nccnc1Nc1ccccn1 (stereo not given),99.96%
11,COC(=O)C(NC(=O)CCOC(C)C)c1cc(F)ccc1F (stereo not given),85.02%
12,CC(c1ccco1)N(C(=O)c1cc2c([nH]c1=O)CCCC2=O)C1CC1 (stereo not given),-5.594%
13,C/C=C(\C)CN1C[C@@H](NC(=O)c2ccc(F)c(F)c2)C[C@H]1C(=O)NCC,-14.95%
14,OCc1c(Cl)ncn1-c1ccc(F)cc1,124.8%
15,O=S(=O)(c1c(Cl)nc2sccn12)N1CCC2(CCNCC2)C1,-2.285%
16,CCCn1cnnc1CNC(=O)CC1C(=O)NCCN1C(C)C (stereo not given),-4.75%
17,CNS(=O)(=O)c1ccccc1N1CCN(C(=O)C(C)C)CC1,-15.34%
18,Cc1cc(C)n(CC2CCCN2Cc2ncc(C(C)(C)C)o2)n1 (stereo not given),98.37%
19,CCc1nnc2n1CCN(C(=O)c1cc3cc(F)ccc3[nH]1)C2,1.688%
20,CN1CCC(N2CCCC(C(=O)N3Cc4ccccc4C3)C2)CC1 (stereo not given),88.48%
21,FC(F)(F)CCN(Cc1ccon1)C1CCCC1,5.052%
22,COc1cccc(CN(C)Cc2[nH]c3ccccc3c2C)c1O,10.98%
23,CCC(Nc1nnnn1-c1ccccc1)C(=O)NCc1ccsc1 (stereo not given),4.065%
24,COC(=O)CSc1nnc2[nH]c(=O)c3c(n12)CCCC3,-5.705%
25,CC(OCC1CC1)C(=O)N1CCCN(c2ncccc2C#N)CC1 (stereo not given),0.6677%

row,Structure (SMILES),Percent Effect
1,COc1ccccc1S(=O)(=O)CCOC(C)C,8.609%
2,O=C1CCCN1CC1CCCCN1C(=O)Nc1cccnc1 (stereo not given),2.863%
3,Cc1nc(CC(=O)NCc2csc(N3CCCC3)n2)cs1,17.94%
4,CS(=O)(=O)Cc1cccc(C(=O)NCC2Cc3ccccc3O2)c1 (stereo not given),-6.812%
5,CCCc1nc(CN(CC)C(=O)c2ccc3c(c2)nnn3C)no1,9.755%
6,Cc1occc1C(=O)N1CCC2(CCC(=O)N(CC(N)=O)C2)CC1,0.6674%
7,CO[C@@H]1CC[C@H]2[C@H]1OCCN2C(=O)COc1ccc(C)cc1,102.2%
8,COc1ccccc1CC1CCCN(CCC#N)C1 (stereo not given),-6.976%
9,O=C(Nc1cc(C(F)(F)F)c[nH]c1=O)N1CCCSCC1,-10.12%
10,CN(Cc1nnc(-c2ccco2)o1)CC1CCCN1c1cccnn1 (stereo not given),6.587%
11,O=C(c1ccc2[nH]ccc2c1)N1CCCSCC1CN1CCCC1 (stereo not given),105.2%
12,CN(C)CCn1c(=O)oc2ccc(NC(=O)C3CCCO3)cc21 (stereo not given),1.023%
13,COc1ccc(CN(C(=O)C2CCCO2)c2ccncc2)cc1 (stereo not given),-15.48%
14,Cc1noc(C)c1CN(C)C(=O)C1CCCCN1S(C)(=O)=O (stereo not given),-0.5133%
15,CN1CCN(C)c2cc(NC(=O)c3cc[nH]n3)ccc2C1,95.27%
16,Cc1ccc(-c2ccsc2C(=O)NC2CCS(=O)(=O)C2)cc1 (stereo not given),-8.809%
17,CCc1cc(O)n2nc(C3CCN(C(=O)c4ccccn4)CC3)cc2n1,117.9%
18,Cn1nccc1C(=O)N1CCC(n2cc(-c3ccsc3)nn2)CC1,-17.39%
19,CCC(CC)c1nnc(NC(=O)N2CCCC(NC(C)=O)C2)s1 (stereo not given),-9.059%
20,Cc1ccc(N2CCC(NC(C)c3cccs3)CC2)nc1 (stereo not given),-4.773%
21,Cc1nc(-c2ccc(Cl)cc2)n(CC(=O)NC(C)C)c(=O)c1CCO,129.7%
22,CCc1ccc(CN(C)Cc2nc(-c3cnccn3)no2)nc1,12.77%
23,Cc1cnn(CCNCc2cc(C)no2)c1,0.9077%
24,Cc1nc(-c2cnn(C)c2)nc2c1CN(C(=O)c1ccc[nH]1)CC2,-2.829%
25,Cc1cc(N2CCC(N(C)C(=O)Nc3ccccc3)CC2)nc(C)n1,1.821%

row,Structure (SMILES),Percent Effect
1,OCCCNC1CCc2cc3c(cc21)OCCO3 (stereo not given),0.5317%
2,CNS(=O)(=O)c1cccc(C(=O)N(C)Cc2ccsc2)c1,124.1%
3,CCN1CCOC(CNc2nccc(C(F)(F)F)n2)C1 (stereo not given),-2.512%
4,COCCN1CCO[C@@H]2CN(C(=O)COc3ccc(C)cc3)C[C@@H]2C1.O=C(O)C(F)(F)F,-10.88%
5,CC(NC(=O)CNCCn1cccn1)c1ccc2c(c1)CCCC2 (stereo not given),2.456%
6,COCC1CN(Cc2ccsc2)Cc2nn(C)cc21.O=C(O)C(F)(F)F (stereo not given),2.999%
7,Cc1cc(C)c(CNC(=O)N2CCCC2c2ccccn2)c(=O)[nH]1 (stereo not given),93.91%
8,Cc1cc(=O)n(C)cc1NC(=O)Cc1ccc(C(F)(F)F)cc1,-20.5%
9,Cc1ccsc1C(Cc1ccccc1)NC(=O)CSCC(N)=O (stereo not given),-6.461%
10,CS(=O)(=O)NC[C@@H]1OC[C@H]2CN(Cc3ccsc3)CC[C@H]21.O=C(O)C(F)(F)F,83.99%
11,Cc1n[nH]c(C2CN(Cc3ncc(C(C)C)o3)CCO2)n1 (stereo not given),3.962%
12,Cc1ccc(C(=O)Cc2c(Cl)nc3n(C)c(=O)n(C)c(=O)n23)cc1,91.64%
13,CC(C)n1cnnc1CN(C)CC1CCCNC1 (stereo not given),-3.149%
14,O=C(CCc1c[nH]cn1)N1CC[C@@H](c2ccc3ccccc3c2)[C@H](O)C1,-1.023%
15,Cn1cc(CN2CCOC(c3nccnc3-c3cccc(F)c3)C2)cn1 (stereo not given),187.6%
16,O=C(Nc1cc(CSCCO)ccn1)c1cc2ccccc2[nH]1,-29.11%
17,CC(C)(C)C(O)CN1CCN(Cc2nccn2CC(F)(F)F)CC1 (stereo not given),-1.053%
18,O=C(CCCc1cn[nH]c1)N1C[C@@H](CN2CCOCC2)[C@@H](CO)C1,24.78%
19,O=C(Cc1ccccn1)N1CCn2cc(Cn3cncn3)nc2C1,22.42%
20,CCNC(=O)C1CCN(c2cc(-c3ccccc3F)nc3ccnn23)C1 (stereo not given),-1.287%
21,Cc1nc2sccn2c1C(=O)N1CCc2c(nc(N)[nH]c2=O)C1,-0.7078%
22,CC(C)(CO)Nc1ccc(-c2nc(-c3ccccc3F)no2)cn1,-13.37%
23,CC(C)[C@@H]1CN(C(=O)NCCc2ccccc2)C[C@H]1NS(=O)(=O)N(C)C,-13.11%
24,CSc1ccc(CNc2n[nH]c(C)n2)cc1,110%
25,COc1ccccc1CC1CCN(C(=O)CCN2CCOC2=O)CC1,-13.03%

row,Structure (SMILES),Percent Effect
1,CC(=O)NC1(C(=O)N2CCC(Nc3cccnn3)CC2)CCCCC1,6.747%
2,CN1CCN(C(=O)c2cc[nH]c(=O)c2)Cc2ccccc21,113.6%
3,CCOc1cc(C(=O)N2CCCC(c3noc(CC)n3)C2)ccn1 (stereo not given),112.4%
4,CCC(CC)C(O)CNC(=O)Nc1cc(C)nn1C (stereo not given),91.79%
5,Cc1cc(=O)[nH]c(=O)n1COCc1ccccc1,71.08%
6,CN(C)CCNC(=O)c1cc2n(n1)CCN(C(=O)c1ccc[nH]1)C2,-27.47%
7,CC(NC(=O)Nc1ccccc1CN1CCOCC1)c1nnc(N)s1 (stereo not given),1.041%
8,COCCN1CCCC(c2ccnc3c(C(N)=O)cnn23)C1 (stereo not given),97.31%
9,O=C(C1CC(=O)N(c2n[nH]c3cc(Br)ccc23)C1)N1CCCC1 (stereo not given),93.67%
10,COc1ccccc1OCc1cc(C(=O)N2CCOCC2CO)n[nH]1 (stereo not given),-19.45%
11,COc1ccccc1C(C)CNC(=O)c1[nH]ncc1Br (stereo not given),42.12%
12,COC(=O)CCC(=O)N1CCc2[nH]nc(-c3ccc4c(c3)OCO4)c2C1,6.027%
13,Cc1cccc(CNC(=O)c2cccnc2N)c1,165.4%
14,CCN(C)S(=O)(=O)N1CCCC(c2nc(-c3ccccc3)c[nH]2)C1 (stereo not given),-1.843%
15,Cc1nnc(N2CCN(C)C3(CCC(=O)N(CCO)CC3)C2)s1 (stereo not given),-2.989%
16,O=C(NCCc1c[nH]cn1)C1CCCN(C2CCOCC2)C1 (stereo not given),-7.633%
17,COc1c(C2CCCN2C(=O)c2scnc2C)c(C)nn1C (stereo not given),97.95%
18,Cc1cc(C)c(CNC(=O)N2CCC(N3CCCCC3)CC2)c(=O)[nH]1,-48.68%
19,CC(=O)c1c(C)nn(CC(=O)N2Cc3cnc(CC(C)C)nc3C2)c1C,-0.1145%
20,CCc1nccn1C1CCCN(C(=O)Cc2n[nH]c3ccccc23)C1 (stereo not given),-2.139%
21,Cn1cc(NC(=O)N2CCC(c3ccccc3)CC2)ccc1=O,-11.38%
22,CC(C)c1csc(C(=O)N(C)c2ccc(Br)cn2)n1,-10.23%
23,O=C1CN(Cc2cc(O)c3cccc(F)c3n2)CCN1C1CCCC1,-1.558%
24,CC(NC(=O)NCC1(N2CCCCC2)CCCCC1)c1nncn1C (stereo not given),3.494%
25,CC(CCn1cccn1)N1CCC(n2cc(C(C)(C)N)nn2)CC1 (stereo not given),-1.676%

# From ChEMBL document CHEMBL3988442, “University of Dundee, Small-Polar-MMV Screening Library” (2021)
